{"source": "PubChem BioAssay (NCATS)", "note": "Results filed as inconclusive are left out. A number with no mark means an inactive call. Calls follow the shape of the dose curve; as a rule, active = well fitted activation curve with a large enough effect; inconclusive = small, poorly fitted or top-dose-only effect; inactive = no such curve, though single readings can be large or run the other way.", "data": [{"biological_target": "Cellular tumor antigen p53 (Homo sapiens) (UniProt P04637)", "sequence (P04637 whole entry, looked up)": "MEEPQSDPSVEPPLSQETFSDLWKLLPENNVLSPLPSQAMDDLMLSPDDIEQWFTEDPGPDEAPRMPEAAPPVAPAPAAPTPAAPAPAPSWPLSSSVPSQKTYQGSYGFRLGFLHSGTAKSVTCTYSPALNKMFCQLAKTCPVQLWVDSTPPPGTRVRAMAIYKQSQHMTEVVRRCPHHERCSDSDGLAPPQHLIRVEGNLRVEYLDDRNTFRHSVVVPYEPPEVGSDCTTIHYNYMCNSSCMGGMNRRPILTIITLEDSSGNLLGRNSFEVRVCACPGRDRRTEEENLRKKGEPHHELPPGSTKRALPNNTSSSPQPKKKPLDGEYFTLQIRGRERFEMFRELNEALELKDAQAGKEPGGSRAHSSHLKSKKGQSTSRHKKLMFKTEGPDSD", "test": "Primary qHTS for small molecule compounds that upregulate eGFP-tagged delta133p53alpha (in N-terminal) cells. (AID 2060322);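 also: cells pre-induced with doxycycline then dosed without doxycycline; series mostly up to about 56 µM; 0% = DMSO vehicle and 100% = reference activator; nearly all actives have a fitted effect of over 75% in size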", "details": "NCI-H358 eGFP-delta133p53alpha fluorescence, 24 h; activation: hits give high values", "procedure,_shortened": "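NCI-H358 cells pre-induced 24 h with 10 ng/ml doxycycline for eGFP-delta133p53alpha, plated dox-free and exposed 24 h at 37C to titrated compounds. Fixed, Hoechst-stained; gated GFP peak intensity by laser scanning cytometry, normalized to DMSO (0%) and 57.5 uM 5-azacytidine (100%).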", "units": {"activation": "%"}, "values": [{"smiles": "Cc1c(C(=O)O)c(O)cc2c1C(=O)c1c(O)c([C@@H]3O[C@H](CO)[C@@H](O)[C@H](O)[C@H]3O)c(O)c(O)c1C2=O", "activation": -4.18}, {"smiles": "COc1ccc(NS(=O)(=O)c2ccc(N)cc2)nn1", "activation": 6.69}, {"smiles": "CN1C(=O)CC(C)(c2ccccc2)C1=O", "note": "(centres undefined)", "activation": 23.4}, {"smiles": "N[C@@H](Cc1cc(I)c(O)c(I)c1)C(=O)O", "activation": 4.18}]}]}
